Measured values published in PubChem BioAssay (NCI).
About 79,000 compounds went through this panel and 15% of them were active in at least one assay; those are over-represented in the sample as a whole. Calls of active or inactive are those of the source. Cut-off read from the data, not from the text of the source: active = growth inhibition above about 70%; inactive = the rest.

Key:
[1] = NCI Yeast Anticancer Drug Screen. Data for the rad52 strain (AID 147);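 note: 0% = growth of vehicle-treated control cultures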; details: S. cerevisiae rad52 mutant growth inhibition, stronger effect = higher value
Summary of the method: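 Here a repair-compromised yeast strain receives each compound; its growth is then quantified and normalised to vehicle-only controls.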

[2] = NCI Yeast Anticancer Drug Screen. Data for the wt1 strain (AID 149);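 note: 0% = growth of vehicle-treated wt1 cultures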; details: S. cerevisiae wt1 strain (SPY 50644) growth inhibition, stronger effect = higher value
Summary of the method: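 Measured: growth of wt1 yeast under compound versus vehicle treatment, reported as inhibition.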

[3] = NCI Yeast Anticancer Drug Screen. Data for the rad50EPP+ strain (AID 151);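 note: 0% = growth of vehicle-treated control cultures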; details: S. cerevisiae rad50 mutant strain, stronger effect = higher value
Summary of the method: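 Read-out is yeast growth inhibition relative to vehicle; cells used were the rad50EPP+ strain.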

[4] = NCI Yeast Anticancer Drug Screen. Data for the mgt1 strain (AID 153); details: S. cerevisiae mgt1 mutant growth inhibition, stronger effect = higher value
Summary of the method: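 Measured: inhibition of mgt1 yeast growth by compound, normalized to vehicle-treated cultures.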

[5] = NCI Yeast Anticancer Drug Screen. Data for the rad50 strain (AID 155);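 note: 0% = growth of vehicle-only cultures of the same strain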; details: S. cerevisiae rad50 strain growth inhibition, stronger effect = higher value
Summary of the method: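 Growth of the mutant yeast was measured after compound exposure and referenced to vehicle-treated cultures.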

[6] = NCI Yeast Anticancer Drug Screen. Data for the mec2-1 strain (AID 157); details: S. cerevisiae mec2-1 strain, stronger effect = higher value
Summary of the method: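 Using mec2-1 yeast: add compound, measure growth, express inhibition versus vehicle-treated cultures.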

[7] = NCI Yeast Anticancer Drug Screen. Data for the rad14 strain (AID 159);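 note: 0% = growth of vehicle-treated control cultures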; details: S. cerevisiae rad14 strain growth inhibition, stronger effect = higher value
Summary of the method: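 Here, inhibition of yeast growth was measured after compound exposure, using a strain with a genetic defect in DNA damage repair and vehicle-treated cultures as the reference.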

[8] = NCI Yeast Anticancer Drug Screen. Data for the sgs1 mgt1 strain (AID 161);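 note: 0% = growth of cultures given vehicle only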; details: S. cerevisiae sgs1 mgt1 strain, stronger effect = higher value
Summary of the method: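 This yeast growth screen uses a strain with defined DNA-repair lesions; compound-treated growth is compared with vehicle-treated growth.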

[9] = NCI Yeast Anticancer Drug Screen. Data for the CLN2oe strain (AID 163);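 note: 0% = growth of vehicle-only control cultures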; details: S. cerevisiae CLN2oe strain, stronger effect = higher value
Summary of the method: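 Whole-cell yeast growth assay. A strain engineered for altered cell-cycle control received compound, and inhibition relative to vehicle-treated cultures was recorded.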

[10] = NCI Yeast Anticancer Drug Screen. Data for the cln2 rad14 strain (AID 165);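 note: 0% = growth equal to vehicle treated cultures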; details: S. cerevisiae cln2 rad14 strain, stronger effect = higher value
Summary of the method: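 Yeast strain cln2 rad14, bearing defects in cell cycle control and DNA repair, serves as the test system; values reflect growth inhibition compared with vehicle.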

[11] = NCI Yeast Anticancer Drug Screen. Data for the bub3 strain (AID 167); details: S. cerevisiae bub3 mutant strain, stronger effect = higher value
Summary of the method: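 Whole-cell yeast assay. The mutant strain was incubated with compounds, and growth inhibition was determined by comparison with vehicle-treated cells.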

[12] = NCI Yeast Anticancer Drug Screen. Data for the wt2 strain (AID 169);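 note: 0% = growth of vehicle-treated yeast cultures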; details: S. cerevisiae wt2 strain growth inhibition, stronger effect = higher value
Summary of the method: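 Treated yeast vs. vehicle-treated yeast: growth inhibition determined.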

[13] = NCI Yeast Anticancer Drug Screen. Data for the mlh1 strain (AID 171);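 note: 0% = growth of vehicle-treated control cultures of the same strain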; details: S. cerevisiae mlh1 strain growth inhibition, stronger effect = higher value
Summary of the method: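 A yeast strain with a defined genetic lesion serves as the test organism. Cultures receive compound or vehicle, and growth is measured.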

[14] = NCI Yeast Anticancer Drug Screen. Data for the sgs1 strain (AID 173);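 note: 0% = growth of vehicle-only control cultures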; details: S. cerevisiae sgs1 mutant, stronger effect = higher value
Summary of the method: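 A genetically defined yeast mutant is incubated with the test compound, and its growth is compared to that of the same strain given vehicle.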

[15] = NCI Yeast Anticancer Drug Screen. Data for the mlh1 rad18 strain (AID 175); details: S. cerevisiae mlh1 rad18 strain growth inhibition, stronger effect = higher value
Summary of the method: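 Steps: expose repair-defective yeast to compound; measure growth; express inhibition against vehicle-treated controls.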

[16] = NCI Yeast Anticancer Drug Screen. Data for the rad18 strain (AID 177); details: S. cerevisiae rad18 mutant growth inhibition, stronger effect = higher value
Summary of the method: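 Measured value is growth inhibition of a yeast strain bearing a DNA repair alteration, referenced to vehicle-treated cells.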

[17] = at 5.0 µM (retest, dose inferred, filed as 0.5)
[18] = at 50.0 µM (retest, dose inferred, filed as 5.0)

Measured: growth inhibition

CC(C(=O)N1C(=O)N(C(=O)C(C)C(O)c2ccccc2)C2CCCCC21)C(O)c1ccccc1 (stereo unspecified)
active: [5]; at 50.0 µM 97.1% | [6]; at 50.0 µM 97.2% | [8]; at 50.0 µM 97.5% | [10]; [17] 87% | [10]; at 50.0 µM 96.5% | [11]; at 50.0 µM 97.8% | [15]; at 50.0 µM 97.2%
inactive: [1]; at 1.2 µM 5% | [1]; at 3.7 µM 8% | [1]; at 11.0 µM 11% | [1]; at 33.0 µM 11% | [1]; at 100.0 µM 19% | [2]; at 1.2 µM 2% | [2]; at 3.7 µM -1% | [2]; at 11.0 µM 7% | [2]; at 33.0 µM 3% | [2]; at 100.0 µM 12% | [3]; at 1.2 µM 0% | [3]; at 3.7 µM -3% | [3]; at 11.0 µM 0% | [3]; at 33.0 µM 2% | [3]; at 100.0 µM 3% | [4]; at 1.2 µM -4% | [4]; at 3.7 µM 0% | [4]; at 11.0 µM 1% | [4]; at 33.0 µM 1% | [4]; at 100.0 µM 29% | [5]; at 1.2 µM 0% | [5]; at 3.7 µM -9% | [5]; [17] -5% | [5]; at 11.0 µM -7% | [5]; at 33.0 µM 16% | [5]; [18] 8% | [5]; at 100.0 µM 20% | [6]; at 1.2 µM 3% | [6]; at 3.7 µM 1% | [6]; [17] -7% | [6]; at 11.0 µM 2% | [6]; at 33.0 µM 14% | [6]; [18] -2% | [6]; at 100.0 µM 24% | [7]; at 1.2 µM 2% | [7]; at 3.7 µM 1% | [7]; at 11.0 µM 4% | [7]; at 33.0 µM 9% | [7]; at 100.0 µM 20% | [8]; [17] -7% | [8]; [18] 11% | [9]; at 1.2 µM 1% | [9]; at 3.7 µM -2% | [9]; at 11.0 µM 4% | [9]; at 33.0 µM 11% | [9]; at 100.0 µM 15% | [10]; [18] 14% | [11]; at 1.2 µM -2% | [11]; at 3.7 µM -1% | [11]; [17] -13% | [11]; at 11.0 µM -2% | [11]; at 33.0 µM 1% | [11]; [18] -9% | [11]; at 100.0 µM 4% | [12]; at 1.2 µM -2% | [12]; at 3.7 µM -1% | [12]; at 11.0 µM 1% | [12]; at 33.0 µM 7% | [12]; at 100.0 µM 29% | [13]; at 1.2 µM 0% | [13]; at 3.7 µM 0% | [13]; at 11.0 µM 1% | [13]; at 33.0 µM 11% | [13]; at 100.0 µM 26% | [14]; at 1.2 µM 2% | [14]; at 3.7 µM 2% | [14]; at 11.0 µM 0% | [14]; at 33.0 µM 23% | [14]; at 100.0 µM 46% | [15]; [17] 2% | [15]; [18] 1% | [16]; at 1.2 µM 2% | [16]; at 3.7 µM 4% | [16]; at 11.0 µM 5% | [16]; at 33.0 µM 20% | [16]; at 100.0 µM 27%

COc1ccc(C(OCC2OC(n3cnc4c(=O)n(Cc5ccccc5[N+](=O)[O-])nnc43)C(O)C2O)(c2ccccc2)c2ccc(OC)cc2)cc1 (stereo unspecified)
inactive: [1]; at 1.2 µM 12% | [1]; at 3.7 µM 16% | [1]; at 11.0 µM 18% | [1]; at 33.0 µM 19% | [1]; at 100.0 µM 15% | [2]; at 1.2 µM -18% | [2]; at 3.7 µM -11% | [2]; at 11.0 µM -2% | [2]; at 33.0 µM -4% | [2]; at 100.0 µM -2% | [3]; at 1.2 µM 8% | [3]; at 3.7 µM 8% | [3]; at 11.0 µM -5% | [3]; at 33.0 µM -7% | [3]; at 100.0 µM -15% | [4]; at 1.2 µM 9% | [4]; at 3.7 µM 5% | [4]; at 11.0 µM 20% | [4]; at 33.0 µM 25% | [4]; at 100.0 µM 20% | [5]; at 1.2 µM 22% | [5]; at 3.7 µM 24% | [5]; [17] 17% | [5]; at 11.0 µM 26% | [5]; at 33.0 µM 18% | [5]; [18] 35% | [5]; at 100.0 µM 17% | [6]; at 1.2 µM 14% | [6]; at 3.7 µM 13% | [6]; [17] 14% | [6]; at 11.0 µM 15% | [6]; at 33.0 µM 22% | [6]; [18] 33% | [6]; at 100.0 µM 9% | [7]; at 1.2 µM -23% | [7]; at 3.7 µM -22% | [7]; at 11.0 µM -25% | [7]; at 33.0 µM -28% | [7]; at 100.0 µM -31% | [8]; [17] 0% | [9]; at 1.2 µM 9% | [9]; at 3.7 µM -4% | [9]; at 11.0 µM -7% | [9]; at 33.0 µM 11% | [9]; at 100.0 µM -3% | [10]; [17] 2% | [11]; at 1.2 µM 32% | [11]; at 3.7 µM 26% | [11]; [17] 7% | [11]; at 11.0 µM 23% | [11]; at 33.0 µM 26% | [11]; at 100.0 µM 14% | [12]; at 1.2 µM 1% | [12]; at 3.7 µM -4% | [12]; at 11.0 µM 6% | [12]; at 33.0 µM 13% | [12]; at 100.0 µM 6% | [13]; at 1.2 µM -8% | [13]; at 3.7 µM -2% | [13]; at 11.0 µM -2% | [13]; at 33.0 µM 3% | [13]; at 100.0 µM -4% | [14]; at 1.2 µM -10% | [14]; at 3.7 µM -20% | [14]; at 11.0 µM -10% | [14]; at 33.0 µM -5% | [14]; at 100.0 µM 8% | [15]; [17] 21% | [15]; [18] 23% | [16]; at 1.2 µM 28% | [16]; at 3.7 µM 27% | [16]; at 11.0 µM 33% | [16]; at 33.0 µM 37% | [16]; at 100.0 µM 32%
active: [5]; at 50.0 µM 89.2% | [6]; at 50.0 µM 91.4% | [8]; [18] 97% | [8]; at 50.0 µM 91.6% | [10]; [18] 88% | [10]; at 50.0 µM 88.7% | [11]; [18] 96% | [11]; at 50.0 µM 89.4% | [15]; at 50.0 µM 89.5%
